# Reference: the supplement of paper PMC8728848
# This is one part of a sample in which the strongest signals are shown more often than they occur.
# What was measured:
# Test in all cases: glycan array binding signal (z-score within array); higher = stronger binding
# Settings in all cases: glycan notation: IUPAC condensed, linker removed
# Gal(b1-6)Gal = target: Gal(b1-6)Gal
# Outline: (§1)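 The binding signal is a Z-score computed within each array. Data were drawn from 3228 arrays in the Consortium for Functional Glycomics database, restricted to those with a known protein sequence. Scores were averaged over arrays of the same protein sequence at different concentrations or buffers, and over linkers, and negative values can be taken as non-binding.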
# Gal3S6S(b1-4)GlcNAc = target: Gal3S6S(b1-4)GlcNAc
# Outline: as §1
# Gal3S6S(b1-4)GlcNAc6S = target: Gal3S6S(b1-4)GlcNAc6S
# Outline: as §1
# Gal4S6S(b1-4)GlcNAc = target: Gal4S6S(b1-4)GlcNAc
# Outline: as §1
# Gal6S(b1-4)Glc = target: Gal6S(b1-4)Glc
# Outline: as §1
# [1] = target: GlcA3S(b1-3)Gal(b1-4)GlcNAc(b1-2)Man
# Outline: as §1
# [2] = target: GlcNAc(a1-4)Gal(b1-4)GlcNAc(b1-3)Gal(b1-4)GlcNAc
# Outline: as §1
# [3] = target: GlcNAc(b1-2)[GlcNAc(b1-4)]Man(a1-3)[GlcNAc(b1-2)Man(a1-6)]Man(b1-4)GlcNAc(b1-4)GlcNAc
# Outline: as §1
# [4] = target: GlcNAc(b1-3)Gal(b1-4)GlcNAc(b1-3)Gal(b1-4)GlcNAc(b1-3)Gal(b1-4)GlcNAc(b1-3)Gal(b1-4)GlcNAc(b1-2)[GlcNAc(b1-3)Gal(b1-4)GlcNAc(b1-3)Gal(b1-4)GlcNAc(b1-3)Gal(b1-4)GlcNAc(b1-3)Gal(b1-4)GlcNAc(b1-6)]Man(a1-6)[GlcNAc(b1-3)Gal(b1-4)GlcNAc(b1-3)Gal(b1-4)GlcNAc(b1-3)Gal(b1-4)GlcNAc(b1-3)Gal(b1-4)GlcNAc(b1-2)Man(a1-3)]Man(b1-4)GlcNAc(b1-4)[Fuc(a1-6)]GlcNAc
# Outline: as §1
# [5] = target: GlcNAc(b1-3)[GlcNAc(b1-6)]Gal(b1-4)GlcNAc
# Outline: as §1
# [6] = target: Man(a1-2)Man(a1-2)Man(a1-3)Man
# Outline: as §1
# [7] = target: Man(a1-3)[Man(a1-6)]Man(b1-4)GlcNAc(b1-4)[Fuc(a1-6)]GlcNAc
# Outline: as §1
# [8] = target: Neu5Ac(a2-3)Gal(b1-3)GalNAc(b1-4)[Neu5Ac(a2-3)]Gal(b1-4)Glc
# Outline: as §1
# [9] = target: Neu5Ac(a2-3)Gal(b1-3)GlcNAc(b1-6)GalNAc
# Outline: as §1
# [10] = target: Neu5Ac(a2-3)Gal(b1-3)[Fuc(a1-4)]GlcNAc(b1-3)Gal(b1-4)[Fuc(a1-3)]GlcNAc
# Outline: as §1
# [11] = target: Neu5Ac(a2-3)Gal(b1-3)]Neu5Ac(a2-3)Gal(b1-4)]GlcNAc
# Outline: as §1
# [12] = target: Neu5Ac(a2-3)Gal(b1-4)GlcNAc(b1-2)Man(a1-3)[GlcNAc(b1-4)][Neu5Ac(a2-3)Gal(b1-4)GlcNAc(b1-2)Man(a1-6)]Man(b1-4)GlcNAc(b1-4)GlcNAc
# Outline: as §1
# [13] = target: Neu5Ac(a2-3)Gal(b1-4)GlcNAc(b1-2)Man(a1-3)[Neu5Ac(a2-3)Gal(b1-4)GlcNAc(b1-2)Man(a1-6)]Man(b1-4)GlcNAc(b1-4)GlcNAc
# Outline: as §1
# [14] = target: Neu5Ac(a2-3)Gal(b1-4)GlcNAc(b1-3)Gal(b1-4)GlcNAc(b1-3)Gal(b1-4)GlcNAc(b1-2)Man(a1-3)[Neu5Ac(a2-3)Gal(b1-4)GlcNAc(b1-3)Gal(b1-4)GlcNAc(b1-3)Gal(b1-4)GlcNAc(b1-2)Man(a1-6)]GalNAc
# Outline: as §1
# [15] = target: Neu5Ac(a2-3)Gal(b1-4)GlcNAc6S
# Outline: as §1
# [16] = target: Neu5Ac(a2-3)Gal(b1-4)[Fuc(a1-3)]GlcNAc(b1-3)GalNAc
# Outline: as §1
# [17] = target: Neu5Ac(a2-6)Gal(b1-4)GlcNAc(b1-2)Man(a1-6)[Man(a1-3)]Man(b1-4)GlcNAc(b1-4)GlcNAc
# Outline: as §1
# [18] = target: Neu5Ac(a2-6)Gal(b1-4)GlcNAc(b1-2)[Neu5Ac(a2-6)Gal(b1-4)GlcNAc(b1-6)]Man(a1-6)[Neu5Ac(a2-6)Gal(b1-4)GlcNAc(b1-2)Man(a1-3)][GlcNAc(b1-4)]Man(b1-4)GlcNAc(b1-4)GlcNAc
# Outline: as §1
# [19] = target: Neu5Ac(a2-6)Gal(b1-4)GlcNAc(b1-3)Gal(b1-4)GlcNAc(b1-3)Gal(b1-4)GlcNAc(b1-2)Man(a1-3)[Neu5Ac(a2-6)Gal(b1-4)GlcNAc(b1-3)Gal(b1-4)GlcNAc(b1-3)Gal(b1-4)GlcNAc(b1-2)Man(a1-6)]GalNAc
# Outline: as §1
# Neu5Ac(a2-6)GalNAc = target: Neu5Ac(a2-6)GalNAc
# Outline: as §1
# [20] = target: Neu5Ac(a2-8)Neu5Ac(a2-3)[GalNAc(b1-4)]Gal(b1-4)Glc
# Outline: as §1
# [21] = target: Neu5Gc(a2-3)Gal(b1-4)GlcNAc
# Outline: as §1
# [22] = target: Neu5Gc(a2-3)Gal(b1-4)[Fuc(a1-3)]GlcNAc
# Outline: as §1
# [23] = target: Neu5Gc(b2-6)Gal(b1-4)GlcNAc
# Outline: as §1
binder,measurement,setting,value
"MtEccB1 (Mycobacterium tuberculosis H37Rv), O69734 (protein) MGLRLTTKVQVSGWRFLLRRLEHAIVRRDTRMFDDPLQFYSRSIALGIVVAVLILAGAALLAYFKPQGKLGGTSLFTDRATNQLYVLLSGQLHPVYNLTSARLVLGNPANPATVKSSELSKLPMGQTVGIPGAPYATPVSAGSTSIWTLCDTVARADSTSPVVQTAVIAMPLEIDASIDPLQSHEAVLVSYQGETWIVTTKGRHAIDLTDRALTSSMGIPVTARPTPISEGMFNALPDMGPWQLPPIPAAGAPNSLGLPDDLVIGSVFQIHTDKGPQYYVVLPDGIAQVNATTAAALRATQAHGLVAPPAMVPSLVVRIAERVYPSPLPDEPLKIVSRPQDPALCWSWQRSAGDQSPQSTVLSGRHLPISPSAMNMGIKQIHGTATVYLDGGKFVALQSPDPRYTESMYYIDPQGVRYGVPNAETAKSLGLSSPQNAPWEIVRLLVDGPVLSKDAALLEHDTLPADPSPRKVPAGASGAP",glycan array binding signal (z-score),Gal(b1-6)Gal,-0.836
same,glycan array binding signal (z-score),Gal3S6S(b1-4)GlcNAc,0.192
same,glycan array binding signal (z-score),Gal3S6S(b1-4)GlcNAc6S,3.9
same,glycan array binding signal (z-score),Gal4S6S(b1-4)GlcNAc,3.03
same,glycan array binding signal (z-score),Gal6S(b1-4)Glc,0.586
same,glycan array binding signal (z-score),[1],-1.14
same,glycan array binding signal (z-score),[2],0.812
same,glycan array binding signal (z-score),[3],-0.488
same,glycan array binding signal (z-score),[4],3.92
same,glycan array binding signal (z-score),[5],-0.11
same,glycan array binding signal (z-score),[6],-1.02
same,glycan array binding signal (z-score),[7],0.339
same,glycan array binding signal (z-score),[8],3.37
same,glycan array binding signal (z-score),[9],-0.342
same,glycan array binding signal (z-score),[10],0.263
same,glycan array binding signal (z-score),[11],0.038
same,glycan array binding signal (z-score),[12],4.06
same,glycan array binding signal (z-score),[13],-1.57
same,glycan array binding signal (z-score),[14],2.66
same,glycan array binding signal (z-score),[15],1.54
same,glycan array binding signal (z-score),[16],0.588
same,glycan array binding signal (z-score),[17],0.711
same,glycan array binding signal (z-score),[18],-0.566
same,glycan array binding signal (z-score),[19],2.47
same,glycan array binding signal (z-score),Neu5Ac(a2-6)GalNAc,-0.143
same,glycan array binding signal (z-score),[20],0.156
same,glycan array binding signal (z-score),[21],-0.509
same,glycan array binding signal (z-score),[22],0.844
same,glycan array binding signal (z-score),[23],-0.779
